Structures are written as SMILES. Results filed as inconclusive are left out. The source made the active and inactive calls. Rule for the calls: active = hit-call score of the fitted dose curve at least 0.9, where 1 is the maximum; inconclusive = response in the unintended direction; inactive = score below 0.9.

The target in the first test is Bile acid receptor (Homo sapiens) (UniProt Q96RI1). Put plainly: OT_FXR_FXRSRC1_0480: Odyssey Thera (OT) 8-hour HEK293T Protein-Complementation Assay for Farnesoid X receptor/SRC-1 Co-activator (AID 2283383). The method in brief: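 Human kidney HEK293T cells carried FXR/SRC-1 fragment-complementation constructs. Compounds were added and incubated 8 h. Reporter reassembly upon receptor–co-activator interaction was then quantified by fluorescence, with curves fitted in the positive direction relative to DMSO.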
Chain of Bile acid receptor (Homo sapiens) (Q96RI1 whole entry, looked up, the tested form may be a part): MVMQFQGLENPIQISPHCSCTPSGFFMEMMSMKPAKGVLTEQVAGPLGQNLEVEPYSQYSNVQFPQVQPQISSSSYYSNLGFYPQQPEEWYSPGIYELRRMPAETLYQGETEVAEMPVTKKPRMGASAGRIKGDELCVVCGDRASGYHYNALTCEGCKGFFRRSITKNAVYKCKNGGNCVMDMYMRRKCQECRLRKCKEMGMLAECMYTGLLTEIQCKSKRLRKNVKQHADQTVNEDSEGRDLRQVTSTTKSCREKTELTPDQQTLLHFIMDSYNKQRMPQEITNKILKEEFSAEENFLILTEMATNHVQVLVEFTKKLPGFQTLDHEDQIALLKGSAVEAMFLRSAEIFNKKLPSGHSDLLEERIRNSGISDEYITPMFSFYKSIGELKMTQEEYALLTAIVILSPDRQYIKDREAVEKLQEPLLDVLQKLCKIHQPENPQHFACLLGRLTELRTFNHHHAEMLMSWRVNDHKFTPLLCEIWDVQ
For `Cc1c(C)c2c(c(C)c1O)CCC(C)(COc1ccc(CC3SC(=O)NC3=O)cc1)O2` (centres undefined), the half-maximal activity concentration (AC50) was 20 µM (active). Still for that read-out and setting: then `CN(C)C(=O)NC1(c2ccccc2)CCN(CCC[C@]2(c3ccc(Cl)c(Cl)c3)CCCN(C(=O)c3ccccc3)C2)CC1`, with 15.9 µM (active). For `CN(C)C(=O)NC1(c2ccccc2)CCN(CC[C@@]2(c3ccc(F)c(F)c3)CN(C(=O)c3ccccc3)CCO2)CC1`, the compound was called inactive.

Take `CC(COCC(C)OC(=O)c1ccccc1)OC(=O)c1ccccc1` (centres undefined): the concentration at half-maximal activity (AC50) is 19.4 µM (active).

In the case of `S=c1[nH]c2ccccc2s1`, the compound was called inactive.

In the case of `CCCCC(CC)COP(=O)(OCC(CC)CCCC)OCC(CC)CCCC` (centres undefined), the half-maximal activity concentration (AC50) is 15.6 µM (active). On to `O=C(N[C@@H](c1ccccc1)[C@@H]1CCCCN1)c1cccc(C(F)(F)F)c1Cl`, for which the AC50 is 31.6 µM (active). In the case of `Cn1cnc2c1c(=O)[nH]c(=O)n2C`, the compound was called inactive.

Take `Cc1cc(SC2=C(O)C[C@@](CCc3ccc(N)cc3)(C(C)C)OC2=O)c(C(C)(C)C)cc1CO`: the compound was called inactive. Still for that read-out and setting: under `CCc1nc(N)nc(N)c1-c1ccc(Cl)cc1` stands “inactive”. For `COc1ccc(OC(F)(F)F)cc1CN[C@H]1CCCN[C@H]1c1ccccc1`, the AC50 was 11.3 µM (active). Regarding `NC(=Nc1ccccc1)Nc1ccccc1`, the call was inactive.

With `CCCCCCC(CCCCCCCCCCC(=O)OCC(COC(C)=O)OC(C)=O)OC(C)=O` (centres undefined), the result was inactive. As for `O=C(NS(=O)(=O)/C=C/c1cccs1)c1ccc(F)cc1Br`, the outcome was inactive. With `CSc1ccc(Oc2ccc(S(N)(=O)=O)cc2CN(C)C)cc1C`, the compound was classed as inactive.

The next test shares this target. The test can be described thus: OT_FXR_FXRSRC1_1440: Odyssey Thera (OT) 24-hour HEK293T Protein-Complementation Assay for Farnesoid X receptor/SRC-1 Co-activator (AID 2283384). The procedure, abridged: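 Compounds are applied to human kidney HEK293T cells expressing bait and prey fused to reporter protein fragments; after 24 h, reconstituted reporter fluorescence is measured. Activity is fitted as signal gain over DMSO.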
Take `Cc1c(C)c2c(c(C)c1O)CCC(C)(COc1ccc(CC3SC(=O)NC3=O)cc1)O2` (centres undefined): the AC50 was 18.2 µM (active). `CN(C)C(=O)NC1(c2ccccc2)CCN(CCC[C@]2(c3ccc(Cl)c(Cl)c3)CCCN(C(=O)c3ccccc3)C2)CC1`: the call was inactive.

`CN(C)C(=O)NC1(c2ccccc2)CCN(CC[C@@]2(c3ccc(F)c(F)c3)CN(C(=O)c3ccccc3)CCO2)CC1`: the call was inactive. With `CC(COCC(C)OC(=O)c1ccccc1)OC(=O)c1ccccc1` (centres undefined), the call was inactive. The same measure, in the same setting: then `S=c1[nH]c2ccccc2s1`, with “inactive”. `CCCCC(CC)COP(=O)(OCC(CC)CCCC)OCC(CC)CCCC` (centres undefined): the AC50 is 67.1 µM (active). The same measure, in the same setting: then `O=C(N[C@@H](c1ccccc1)[C@@H]1CCCCN1)c1cccc(C(F)(F)F)c1Cl`, with 11.4 µM (active). As for `Cn1cnc2c1c(=O)[nH]c(=O)n2C`, the result was inactive.

`Cc1cc(SC2=C(O)C[C@@](CCc3ccc(N)cc3)(C(C)C)OC2=O)c(C(C)(C)C)cc1CO`: the compound was classed as inactive. The same measure, in the same setting: then `CCc1nc(N)nc(N)c1-c1ccc(Cl)cc1`, with “inactive”; and `NC(=Nc1ccccc1)Nc1ccccc1`, with “inactive”. Take `CCCCCCC(CCCCCCCCCCC(=O)OCC(COC(C)=O)OC(C)=O)OC(C)=O` (centres undefined): the compound was called inactive. As for `O=C(NS(=O)(=O)/C=C/c1cccs1)c1ccc(F)cc1Br`, the half-maximal activity concentration (AC50) was 1.72 µM (active). As to `CSc1ccc(Oc2ccc(S(N)(=O)=O)cc2CN(C)C)cc1C`, the AC50 is 26.5 µM (active).
